# Experimental data taken from PubChem BioAssay (NCATS).
# Records with an inconclusive call do not appear. A call without a number means that no potency is given here. Active and inactive are the calls of the source. Calls come from the whole dose curve; as a rule, active = well fitted curve in the direction sought with a large enough effect; inconclusive = small, poorly fitted or top-dose-only effect, or another doubt; inactive = no such curve, though single readings can be large; an effect the other way counts as inactive or inconclusive.
# What was measured:
# [1] = qHTS of pediatric cancer cell lines to identify multiple opportunities for drug repurposing: Primary screen for Rh18 cells (AID 1347102); note: nearly all actives have a fitted effect of over 65% in size
# How it was run: (§1)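 Cells (500-1,000/well) in growth media were settled 5 h at 37 degrees C, then given compounds for 48 h. Viability was read as CellTiter-Glo luminescence. Primary runs used MIPE at 11 points (0.78 nM-46 µM) and NPC at 8 points (0.59 nM-46 µM); follow-ups used 11 points.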
# [2] = qHTS of pediatric cancer cell lines to identify multiple opportunities for drug repurposing: Primary screen for RD cells (AID 1347104); note: nearly all actives have a fitted effect of over 55% in size; note: potency is the fitted concentration of half-maximal effect
# How it was run: (§2)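 Following a 5-hour attachment period, cells at 500-1,000/well received compounds and were cultured for 48 hours. CellTiter-Glo was added and luminescence read to estimate viable, metabolically active cells.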
# [3] = qHTS of pediatric cancer cell lines to identify multiple opportunities for drug repurposing: Primary screen for MG 63 (6-TG R) cells (AID 1347105); note: nearly all actives have a fitted effect of over 50% in size; note: potency is the fitted concentration of half-maximal effect
# How it was run: as §2
# [4] = qHTS of pediatric cancer cell lines to identify multiple opportunities for drug repurposing: Primary screen for control Hh wild type fibroblast cells (AID 1347106);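 note: series mostly up to about 46 µM; a drop in luminescence marks cytotoxicity and a rise apparent proliferation; nearly all actives have a fitted effect of over 55% in size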
# How it was run: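 Viability after 48 h compound treatment at 37C, 500-1,000 cells/well, read as ATP luminescence with CellTiter-Glo. Primary screens used 11-point (MIPE, 0.78 nM-46 µM) or 8-point (NPC, 0.59 nM-46 µM) final concentrations; follow-up screens used 11-point dilutions.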
# [5] = qHTS of pediatric cancer cell lines to identify multiple opportunities for drug repurposing: Primary screen for Rh30 cells (AID 1347107); note: series mostly up to about 46 µM; nearly all actives have a fitted effect of over 75% in size
# How it was run: as §1
# [6] = qHTS of pediatric cancer cell lines to identify multiple opportunities for drug repurposing: Primary screen for Rh41 cells (AID 1347108); note: nearly all actives have a fitted effect of over 70% in size; note: potency is the fitted concentration of half-maximal effect
# How it was run: as §2
# [7] = qHTS of pediatric cancer cell lines to identify multiple opportunities for drug repurposing: Primary screen for OHS-50 cells (AID 1347103); note: nearly all actives have a fitted effect of over 40% in size; note: potency is the fitted concentration of half-maximal effect
# How it was run: (§3)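 Cells (500-1,000/well) rested 5 h, then received compounds for 48 h; metabolically active cells were measured by CellTiter-Glo luminescence. Final concentrations spanned up to 46 µM (MIPE, 11-point) or 0.59 nM-46 µM (NPC, 8-point) in primary screens, 11-point in follow-ups.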
# [8] = qHTS of pediatric cancer cell lines to identify multiple opportunities for drug repurposing: Primary screen for BT-12 cells (AID 1347101); note: nearly all actives have a fitted effect of over 25% in size; note: potency is the fitted concentration of half-maximal effect
# How it was run: as §3
compound,measurement,setting,value
N#Cc1ccc(Oc2ccc3c(c2)COB3O)cc1,Potency,[1],inactive
same,Potency,[2],inactive
same,Potency,[3],inactive
same,Potency,[4],inactive
same,Potency,[5],inactive
same,Potency,[6],inactive
O=C(Nc1ccc(OC(F)(F)F)cc1)c1sccc1NCc1ccnc2ccccc12,Potency,[1],inactive
same,Potency,[3],inactive
same,Potency,[4],inactive
same,Potency,[5],inactive
CC=C(C(=CC)c1ccc(O)cc1)c1ccc(O)cc1,Potency,[1],inactive
same,Potency,[7],27.3 µM (active)
same,Potency,[3],18.7 µM (active)
same,Potency,[4],inactive
same,Potency,[5],inactive
CCOC(=O)[C@H]1O[C@H]1C(=O)N[C@@H](CC(C)C)C(=O)NCCC(C)C,Potency,[8],inactive
same,Potency,[1],inactive
same,Potency,[7],inactive
same,Potency,[3],inactive
same,Potency,[4],inactive
CN(C)c1ccccc1CN1CCCN(Cc2ccccc2N(C)C)C1c1ccncc1,Potency,[7],27.3 µM (active)
same,Potency,[2],26.4 µM (active)
same,Potency,[3],inactive
same,Potency,[4],inactive
same,Potency,[5],inactive
CCCCC[C@H](O)C=C[C@H]1[C@H](O)CC(=O)[C@H]1CC=CCCCC(=O)O,Potency,[1],inactive
same,Potency,[7],inactive
same,Potency,[2],inactive
same,Potency,[3],inactive
same,Potency,[4],inactive
same,Potency,[5],inactive
same,Potency,[6],inactive
COc1ccc(-c2nc3ccc(C4=NNC(=O)CC4C)cc3[nH]2)cc1 (configuration not stated),Potency,[4],inactive
same,Potency,[5],inactive
CCCCCCCCCCCCCC(=O)N[C@H](CO)[C@H](O)c1ccc([N+](=O)[O-])cc1,Potency,[8],24.3 µM (active)
same,Potency,[1],inactive
same,Potency,[7],inactive
same,Potency,[4],inactive
same,Potency,[5],inactive
same,Potency,[6],inactive
CNC(=O)c1c(-c2ccc(F)cc2)oc2cc(N(CCO)S(C)(=O)=O)c(C3CC3)cc12,Potency,[7],27.3 µM (active)
same,Potency,[2],29.6 µM (active)
same,Potency,[5],inactive
same,Potency,[6],18.7 µM (active)
Cc1cc(C(C)Nc2ccccc2)c2nc(N3CCOCC3)cc(=O)n2c1 (configuration not stated),Potency,[8],inactive
same,Potency,[7],24.3 µM (active)
same,Potency,[4],inactive
CN(C(Cc1ccc(OS(=O)(=O)c2cccc3cnccc23)cc1)C(=O)N1CCN(c2ccccc2)CC1)S(=O)(=O)c1cccc2cnccc12 (configuration not stated),Potency,[7],13.7 µM (active)
same,Potency,[5],inactive
CO[C@@H]1C(N(C)C(=O)c2ccccc2)C[C@H]2O[C@]1(C)n1c3ccccc3c3c4c(c5c6ccccc6n2c5c31)C(=O)NC4=O (some centres not stated),Potency,[7],inactive
same,Potency,[3],1.48 µM (active)
same,Potency,[5],inactive
same,Potency,[6],inactive
COc1ccc2cc1Oc1ccc(cc1)C[C@H]1c3cc(c(OC)cc3CCN1C)Oc1c(OC)c(OC)cc3c1[C@H](C2)N(C)CC3,Potency,[8],7.69 µM (active)
same,Potency,[1],inactive
same,Potency,[7],17.2 µM (active)
same,Potency,[4],inactive
CC(C)(O)CC(=O)NCCn1ccc2ncnc(Nc3ccc(Oc4cccc(C(F)(F)F)c4)c(Cl)c3)c21,Potency,[7],30.6 µM (active)
same,Potency,[2],18.7 µM (active)
same,Potency,[4],inactive
Cc1c(C(=O)Nc2ccc(N3C[C@@H](C)O[C@@H](C)C3)nc2)cccc1-c1ccc(OC(F)(F)F)cc1,Potency,[8],13.7 µM (active)
same,Potency,[7],19.3 µM (active)
same,Potency,[3],23.5 µM (active)
same,Potency,[4],inactive
CC(=O)NCCC(=O)N[C@@H](CCC(N)=O)C(=O)N[C@@H](CO)C(=O)N[C@@H](CCC(N)=O)C(=O)N[C@@H](CCC(N)=O)C(=O)N[C@H](C(=O)N[C@@H](Cc1ccccc1)C(=O)N[C@]1(C)CCCCCCC=CCCC[C@@](C)(C(=O)N[C@@H](CCC(N)=O)C(=O)N[C@@H](CC(N)=O)C(N)=O)NC(=O)[C@H](CC(C)C)NC(=O)[C@H](CC(C)C)NC(=O)[C@@H](CCCNC(=N)N)NC(=O)[C@H](Cc2c[nH]c3ccccc23)NC(=O)[C@H](CC(C)C)NC(=O)[C@H](CC(N)=O)NC1=O)[C@H](C)O,Potency,[1],inactive
same,Potency,[7],inactive
same,Potency,[3],inactive
same,Potency,[4],inactive
same,Potency,[6],18.7 µM (active)
CCCCC[C@H](O)C=C[C@H]1[C@H](O)CC(=O)[C@H]1CCCCCCC(=O)O,Potency,[1],inactive
same,Potency,[7],inactive
same,Potency,[3],inactive
same,Potency,[4],inactive
same,Potency,[5],inactive
Cc1cnc(CNC(=O)c2c(=O)c3ccc(N4CCCN(C)CC4)nc3n3c2sc2ccccc23)cn1,Potency,[1],inactive
same,Potency,[7],inactive
same,Potency,[2],inactive
same,Potency,[4],inactive
same,Potency,[6],inactive
COc1c(C)c2c(c(O)c1CC=C(C)CCC(=O)OCCN1CCOCC1)C(=O)OC2,Potency,[8],1.93 µM (active)
same,Potency,[1],inactive
same,Potency,[5],inactive
O=C(CCCN1CCN(c2ccc(F)cc2)CC1)NC1c2ccccc2CSc2ccccc21 (configuration not stated),Potency,[7],8.63 µM (active)
same,Potency,[4],inactive
CO[C@H]1/C=C\O[C@@]2(C)Oc3c(C)c(O)c4c(O)c(c5c(nc6cc(C)ccn65)c4c3C2=O)NC(=O)C(C)=CC=C[C@H](C)[C@H](O)[C@@H](C)[C@@H](O)[C@@H](C)[C@H](OC(C)=O)[C@H]1C,Potency,[2],inactive
same,Potency,[4],inactive
COc1cc(CNC(=O)CCCCC=CC(C)C)ccc1O,Potency,[8],inactive
same,Potency,[1],inactive
same,Potency,[2],inactive
same,Potency,[3],inactive
same,Potency,[4],inactive
same,Potency,[5],inactive
same,Potency,[6],inactive
Cc1cc(OCCCS(C)(=O)=O)cc(C)c1-c1cccc(COc2ccc3c(c2)OC[C@H]3CC(=O)O)c1,Potency,[1],inactive
same,Potency,[3],inactive
same,Potency,[4],inactive
C=CC(=O)Nc1cccc(Sc2nc(Nc3ccc(N4CCN(C)CC4)cc3)ncc2Cl)c1,Potency,[7],27.3 µM (active)
same,Potency,[4],inactive
Cc1ccc(C2=Nc3ccc(Cl)cc3OC2)cc1,Potency,[1],inactive
same,Potency,[7],inactive
same,Potency,[3],inactive
same,Potency,[4],inactive
O=C(Nc1cccc(C(F)(F)F)c1)Nc1cc(S(=O)(=O)NC2CC2)ccc1-c1ccsc1,Potency,[1],inactive
same,Potency,[2],29.6 µM (active)
same,Potency,[4],inactive
C[C@]12CC[C@@H]3c4ccc(O)cc4CC[C@H]3[C@H]1[C@@H](O)[C@@H](O)[C@H]2O,Potency,[1],inactive
same,Potency,[5],inactive
